The target of test [1] is T1, Transcription intermediary factor 1-alpha (Homo sapiens) (UniProt O15164).
T1 sequence (whole entry): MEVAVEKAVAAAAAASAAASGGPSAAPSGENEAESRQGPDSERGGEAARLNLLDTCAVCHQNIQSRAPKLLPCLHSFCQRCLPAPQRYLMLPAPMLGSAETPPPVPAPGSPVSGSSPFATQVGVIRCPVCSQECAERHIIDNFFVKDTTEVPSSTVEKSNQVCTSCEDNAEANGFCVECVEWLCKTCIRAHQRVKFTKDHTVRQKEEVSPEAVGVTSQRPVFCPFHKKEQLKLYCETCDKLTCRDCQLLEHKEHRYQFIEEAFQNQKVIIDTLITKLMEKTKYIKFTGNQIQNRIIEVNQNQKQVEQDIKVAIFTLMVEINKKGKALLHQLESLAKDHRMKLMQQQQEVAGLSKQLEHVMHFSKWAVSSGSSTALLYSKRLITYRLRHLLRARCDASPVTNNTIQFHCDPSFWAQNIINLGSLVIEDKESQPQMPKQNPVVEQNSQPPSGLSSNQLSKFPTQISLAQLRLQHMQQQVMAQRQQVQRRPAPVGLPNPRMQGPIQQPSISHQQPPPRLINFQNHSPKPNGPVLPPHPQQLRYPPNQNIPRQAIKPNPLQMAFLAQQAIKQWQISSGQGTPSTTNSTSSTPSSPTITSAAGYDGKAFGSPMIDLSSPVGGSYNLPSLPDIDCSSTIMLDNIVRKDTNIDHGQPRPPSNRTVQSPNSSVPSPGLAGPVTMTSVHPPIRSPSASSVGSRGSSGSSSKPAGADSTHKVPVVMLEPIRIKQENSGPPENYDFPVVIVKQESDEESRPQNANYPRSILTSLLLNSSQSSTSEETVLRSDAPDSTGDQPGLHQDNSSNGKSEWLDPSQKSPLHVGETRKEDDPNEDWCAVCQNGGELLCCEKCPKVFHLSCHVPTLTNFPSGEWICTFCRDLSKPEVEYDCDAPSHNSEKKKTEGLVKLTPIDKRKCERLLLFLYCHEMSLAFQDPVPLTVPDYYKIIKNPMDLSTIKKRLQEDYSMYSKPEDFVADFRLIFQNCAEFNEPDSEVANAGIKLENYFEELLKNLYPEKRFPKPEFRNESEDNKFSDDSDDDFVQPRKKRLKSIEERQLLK
Conditions: Compound concentration 20.0 uM, Protein concentration 2.0 uM, Result type QC Liability.

Test [2] addresses Bromodomain-containing protein 4 (Homo sapiens) (UniProt O60885). Conditions: Compound concentration 20.0 uM, Protein concentration 2.0 uM, Result type QC Liability.

With `CNC(=O)c1cc(C(=O)N[C@H]2[C@@H]3COC[C@@H]32)cc2c1O[C@H](CF)[C@H]2c1ccccc1`, in test [1], the shift in melting temperature (ΔTm) (usually the change in melting temperature against a reference sample) is -2.73 °C.
Consider `CC(C)(O)CNC(=O)N1C(=O)N(c2cccc(C(F)(F)F)c2)C2=C(C(=O)CC2)[C@H]1c1ccc(C#N)cc1`, for which the values for the thermal shift (ΔTm) in test [2] and in test [1] were 0.34 °C and 0.22 °C, respectively.
The matching figures for `Cc1nn(-c2ccccc2)c(Nc2ccccc2C(=O)O)c1-c1cc2nccnc2c(F)c1F`: -1.68 °C and 0.83 °C.
The matching figures for `CN1Cc2nccc(-c3cn(C)nc3-c3ccc(F)cc3)c2C1=O`: -1.27 °C and -1.67 °C.
On to `C=CC(=O)Nc1cccc(C(=O)Nc2ccc(Nc3cc(-c4c(-c5ccc(F)cc5)nc(SC)n4C)ccn3)cc2)c1`, for which the ΔTm in test [2] is -0.7 °C; in test [1] it was -0.89 °C.
The matching figures for `COc1ccc(N(C(=O)Nc2c(C)cccc2C)c2cc(Nc3ccc(N4CCN(C)CC4)cc3)ncn2)c(OC)c1`: 2.62 °C and 0.7 °C.
Turning to `Cc1ccc(-n2nc(C(C)(C)C)cc2NC(=O)Nc2ccccc2F)cc1`, the thermal shift (ΔTm) is -1.72 °C in test [2] and -1.64 °C in test [1].
The matching figures for `CC(C)N(CCCCOCC(=O)O)c1cnc(-c2ccccc2)c(-c2ccccc2)n1`: -1.87 °C and -0.66 °C.
The matching figures for `C[C@@H]1CC(=O)N(C2CC2)N=C1c1ccc(NC(=O)N2Cc3ccncc3C2)cc1`: -0.04 °C and 0.48 °C.
The matching figures for `CC(C)NC(=O)[C@H]1CCC[C@H]1Nc1nc(Nc2ccc(CN(C)C)cc2)ncc1Br`: -3.19 °C and -4.42 °C.
Regarding `Cc1cc(CN)cc(C)c1-c1ncn(C)c1-c1ccnc2cc(F)ccc12`, the shift in melting temperature (ΔTm) in test [2] was -0.64 °C; in test [1], 0.17 °C.
The matching figures for `N=C(N)NCCC[C@H](NC(=O)CC1(CC(=O)N2CCN(C(c3ccccc3)c3ccccc3)CC2)CCCC1)C(=O)NCc1ccccc1`: -0.62 °C and -1.18 °C.

Source of the values: ChEMBL document CHEMBL5308504, “Tm Shift (DSF) assay results for EUbOPEN Chemogenomics Library” (2023).
